Among all 220,000 compounds or so, about 910 (0.41%) were called active. The full list was thinned out, with actives kept by preference. Results with a measured potency or affinity are listed apart. Values without a mark were called inactive.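 How the source made its calls: active means primary inhibition above the hit cutoff, then over 50% inhibition at one or more dose response concentrations (cut at about 23% in these data, passing the limit was not always enough); inconclusive means conflicting primary data, or primary hits not chosen for dose response; inactive means low primary inhibition, or under 50% at every dose.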
What follows are molecules tested against Aminopeptidase N (Plasmodium falciparum (isolate 3D7)) (UniProt O96935) (assay: malaria alanyl aminopeptidase activity blockers – biochemical, fluorogenic H-Leu-NHMec substrate, 1536-well (AID 1445;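 further: plate controls were DMSO full reaction for no effect and no enzyme background for full effect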)). Details: recombinant M1AAP, H-Leu-NHMec fluorogenic kinetic assay; at 30 µM, stronger effect = higher value unless noted.
Chain of Aminopeptidase N (Plasmodium falciparum (isolate 3D7)) (O96935 whole entry, looked up): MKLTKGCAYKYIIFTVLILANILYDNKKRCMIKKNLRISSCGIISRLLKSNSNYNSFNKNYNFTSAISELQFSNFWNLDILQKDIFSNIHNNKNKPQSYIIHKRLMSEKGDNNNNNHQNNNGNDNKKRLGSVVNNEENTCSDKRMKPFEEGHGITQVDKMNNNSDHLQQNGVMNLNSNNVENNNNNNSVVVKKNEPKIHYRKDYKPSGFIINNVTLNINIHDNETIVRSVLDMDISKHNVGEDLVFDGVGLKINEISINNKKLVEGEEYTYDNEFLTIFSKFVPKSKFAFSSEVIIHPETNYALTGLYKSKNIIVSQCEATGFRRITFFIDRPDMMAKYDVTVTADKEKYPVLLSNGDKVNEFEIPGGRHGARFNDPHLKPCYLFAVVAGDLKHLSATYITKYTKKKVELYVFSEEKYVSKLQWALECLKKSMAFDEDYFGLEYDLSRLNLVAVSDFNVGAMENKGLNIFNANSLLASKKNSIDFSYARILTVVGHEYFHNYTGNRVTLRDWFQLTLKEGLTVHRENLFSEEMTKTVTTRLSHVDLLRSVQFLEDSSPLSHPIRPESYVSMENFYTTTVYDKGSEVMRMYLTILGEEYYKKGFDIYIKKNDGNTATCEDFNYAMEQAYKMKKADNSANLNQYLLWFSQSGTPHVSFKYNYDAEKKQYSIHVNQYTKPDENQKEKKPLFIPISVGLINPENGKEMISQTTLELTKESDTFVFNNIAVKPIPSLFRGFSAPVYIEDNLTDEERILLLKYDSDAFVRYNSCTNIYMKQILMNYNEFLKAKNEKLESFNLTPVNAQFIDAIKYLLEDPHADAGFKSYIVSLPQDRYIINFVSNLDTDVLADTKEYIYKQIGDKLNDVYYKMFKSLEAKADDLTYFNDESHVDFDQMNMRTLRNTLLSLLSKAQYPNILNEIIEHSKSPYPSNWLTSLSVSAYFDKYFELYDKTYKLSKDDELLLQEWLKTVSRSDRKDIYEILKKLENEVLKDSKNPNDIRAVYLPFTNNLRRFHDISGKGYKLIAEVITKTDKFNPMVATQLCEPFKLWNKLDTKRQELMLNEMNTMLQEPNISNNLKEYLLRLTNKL

SMILES | inhibition
CC(C)(C)c1cc(C(=O)N/N=C/c2ccccc2O)n(-c2ccccc2)n1 | 11.1%
CCCCn1c(SCC(=O)Nc2cc(C)on2)nc2ccsc2c1=O | 0.46%
CC1=NNC(=O)C1Oc1ccccc1 (centres undefined) | 3.86%
COc1ccc(CNC(=O)C(c2ccncc2)N(C(=O)Cc2cccs2)c2ccccc2C)cc1 (centres undefined) | -1.48%
Cc1cccn2c(=O)c3cc(C(=O)NCc4cccnc4)c(=N)n(C(C)C)c3nc12 | 0.19%
Cc1onc(-c2ccccc2Cl)c1C(=O)Nc1cccc(-c2cn3cccnc3n2)c1 | 26.2% (active)
CCOc1cc(C)c(Cl)cc1S(=O)(=O)NCC1CCCO1 (centres undefined) | 1.73%
COc1cc(/C=C(\C#N)c2nc3ccccc3[nH]2)cc(OC)c1O | 20.3%
Cc1ccc(C2=Nc3ccc(Br)cc3C(c3ccncc3)=NN2)cc1 | -0.32%
Cc1ccc(C)c(CN2CCCN(C(=O)Cn3ncc4c3-c3ccccc3OC4)C2)c1 | 3.24%
O=C(O)Cc1c(-c2ccccc2)c2cc(Br)ccc2[nH]c1=O | 22.3%
CC(=O)Nc1ccccc1-c1nc2ccc(C(=O)N3CCN(c4cccc(C)c4)C(C)C3)cc2[nH]c1=O (centres undefined) | 6.05%
Cc1ccc(C(=O)N/N=C\c2ccc(-c3ccc([N+](=O)[O-])cc3)o2)cn1 | 9.19%
COc1ccccc1C(=O)NNC(=O)c1ccc(Cl)cc1 | -4.03%
CCN1CCN(Cc2oc(CO)cc(=O)c2O)CC1 | 0.53%
O=S(=O)(Nc1ncnc2sc3c(c12)CCC3)c1ccc2ccccc2c1 | 27.9% (active)
CS(=O)(=O)N1CCC(C(=O)Nc2ccc(F)cc2F)CC1 | -3.46%
CC1(C)Oc2ccc3ccc(=O)oc3c2-c2cnoc21 | 50.2%
Cc1cc(C)cc(NC(=O)C(OC(=O)c2cccs2)c2ccccc2)c1 (centres undefined) | 3.45%
O=C(NN1C(=O)c2ccccc2NC1c1ccco1)c1ccc(Br)cc1 (centres undefined) | 5.55%
Cc1onc(-c2c(F)cccc2Cl)c1C(=O)Nc1ccc(S(=O)(=O)Nc2ncccn2)cc1 | 13.8%
O=C(CCC1CCCN(C(=O)c2ccncc2)C1)NCc1ccc(F)c(F)c1 (centres undefined) | 1.64%
CCC1=NN2C(=N)/C(=C\c3cccn3-c3ccc(Br)cc3)C(=O)N=C2S1 | 4.13%
Cc1ccc(C)c2[nH]c(=O)c(C(c3nnnn3Cc3ccccc3)N3CCc4ccccc4C3)cc12 (centres undefined) | 7.95%
Cc1ccc(N2C(=O)c3ccc(C(=O)O)cc3C2=O)c(C)c1 | -3.18%

SMILES | inhibition
CSc1nnc(-c2cc[n+](C)cc2)n1CCO | -2.01%
O=S(=O)(Nc1nc2ccc(S(=O)(=O)N3CCCC3)cc2s1)c1ccc(F)cc1 | 17.8%
COc1ccc(N)cc1C#N | 2.91%
COc1cccc(NC(=O)COc2ccccc2C(N)=O)c1 | -6.65%
CSc1cccc(NCc2ccc([N+](=O)[O-])cc2)c1 | 7.42%
Cc1ccc2c(c1)-c1c(cnn1CC(=O)NC(C)CCc1ccco1)CO2 (centres undefined) | 25.2% (active)
Cc1ccc(Cn2c(SCCN3CCOCC3)nc3c2c(=O)n(C)c(=O)n3C)cc1 | 23.8% (active)
N/C(=N\OC(=O)CCn1cccc(C(F)(F)F)c1=O)c1ccc(Cl)cc1 | -1.85%
CC(=O)Nc1cc(C(=O)OC(C(=O)c2ccccc2)c2ccccc2)ccc1C (centres undefined) | 2.38%
Cc1cc(C)n(-c2nc3ccccc3nc2N2CCCC2)n1 | 7.98%
CCc1cc2c(-n3nc(C)cc3C)ncnc2s1 | 4.83%
CCOc1ccccc1NC(=O)CCNC(=O)c1ccc(Cl)cc1 | -0.92%
N/C(=N\OC(=O)c1cnn(-c2ccccc2)c1C(F)(F)F)c1ccc(C(F)(F)F)cc1 | 13.2%
CCc1nnc(NS(=O)(=O)c2ccc(NC(=O)/C=C/c3ccc(F)cc3)cc2)s1 | 3.37%
O=C(Nc1cccc(O)c1)c1ccccc1[N+](=O)[O-] | -3.03%
Cc1nn(-c2ccc3ccccc3c2)c(=O)c2ccccc12 | 0.56%
CCN(CC)CC(C)(C)NS(=O)(=O)c1ccc(Cl)cc1 | -1.17%
N=C1S/C(=C\c2ccco2)C(=O)N1c1ccc2c(c1)OCO2 | 10%
O=C(NCc1ccco1)c1cccc(F)c1 | 4.04%
COc1ccc(S(=O)(=O)Nc2ccc(O)c3ccccc23)cc1 | 5.24%
O=c1oc2cc(O)ccc2c2c1CCCC2 | 10.5%
CCCOc1ccc(C(C)=O)cc1CSCCC#N | 11.4%
CCCn1cc(S(=O)(=O)CC(=O)Nc2ccc(OC)cc2OC)c2ccccc21 | -0.94%
CSc1ccc(C2C(C#N)=C(N)Oc3c2ccc(=O)c2c(C)oc(C)c32)cc1 (centres undefined) | 23.3% (active)
